Our source for the inhibition values is PubChem BioAssay AID1285 (Columbia University Molecular Screening Center, 2008).

Each structure is given as a SMILES string. The whole screen tested about 190,000 compounds, of which about 1,600 (0.84%) were called active. The sample as a whole holds a higher share of actives than the screen did. Unmarked numbers belong to inactive results.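 The calls were made as follows: active = inhibition above a set limit, derived from the sample mean plus 3 SD (cut at about 45% in these data); inconclusive = one replicate passes the limit while the other fails; inactive = the rest.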

This test can be described thus: inhibitors of APP translation via 5'UTR reporter, primary screen, APP 5'UTR luciferase, SH-SY5Y cells (AID 1285). The note with it: SH-SY5Y APP 5'UTR-luciferase reporter, luminescence; at 2 µM; hits give high values.
In general, inhibition refers to the drop in the measured response relative to a control, in per cent. For `COc1ccc(CCNS(=O)(=O)c2ccc(C(=O)NCc3ccco3)cc2)cc1OC`, the inhibition was -8.6%.
As for `C=CCn1c(SCc2ccc(Cl)c(Cl)c2)nnc1C(CO)NC(=O)c1ccc(OC)cc1` (stereo not drawn), the inhibition was -13.3%.
For `CCN(C(=O)CN1CCN(Cc2ccccc2)CC1)c1c(N)n(Cc2ccccc2)c(=O)[nH]c1=O`, the inhibition was -17.3%.
The result for `Cc1ccc(S(=O)(=O)N(C)c2ccc(OCC(=O)NC3=NCCS3)cc2)cc1` reads -2.9%.
`CN1CCCN(C(=O)C2CCCCC2)CC1`: the inhibition was 4.4%.
As for `O=C(COC(=O)c1cnc(Cl)c(Cl)c1)NCc1ccco1`, the figure is 6.8%; as for `C=CCn1c(C)cc(C2=NNC(=NCC)SC2)c1C`, 69.1% (active); as for `O=C(COc1cc(Cl)c(Cl)cc1Cl)NCCc1ccccn1`, 1.4%.
In the case of `Cc1cc(C(=O)OCC(=O)NCc2ccco2)c(C)n1-c1ccccc1`, the inhibition was 60.8% (active).
With `Cc1ccc(Oc2ccc(N)cc2)cc1`, the inhibition was 3.7%.
With `Cc1cc(/C=N/NC(N)=O)c(C)n1C1CCCCC1`, the inhibition is -4.6%.
As for `Cc1ccc(-n2[nH]c(C)c(/C=N/NC(=O)c3cccc([N+](=O)[O-])c3)c2=O)cc1C`, the figure is -33.1%; as for `N#C/C(C(=O)N1CCOCC1)=C1/SC(Cc2ccc(F)cc2)C(=O)N1c1ccccc1` (stereo not drawn), 56.6% (active); as for `CSc1nc(C)cc(SC(C(C)=O)C(=O)Nc2ccccc2)n1` (stereo not drawn), -17.5%.
As for `COC(=O)C1=C(C)NC(=O)CC1c1ccccc1OC` (stereo not drawn), the figure is -15.8%; as for `CSc1nc(-c2ccccc2)nc(C(Cl)Cl)n1`, 48.7% (active).
As for `Cc1cc(C)n(-c2cc(Oc3ccccc3)ncn2)n1`, the figure is -14.1%; as for `CN1CCN(C(=O)/C(=C\c2cccs2)NC(=O)c2cccs2)CC1`, -8.2%.
Consider `CCOC(=O)c1c(NC(=O)C2CC=CCC2C(=O)O)sc(C)c1CC` (stereo not drawn), for which the inhibition was -12.9%.
As for `COc1cccc2c(N/N=C/c3ccco3)cc(C)nc12`, the inhibition is -4.8%.
As for `CC(=O)c1ccc(Oc2cc(C)nc(-n3nc(C)cc3C)n2)cc1`, the figure is 93.7% (active); as for `O=C(CN1CCCCC1)Nc1ccccc1Cl`, 17.7%.
As for `CCCCn1nc(C(=O)Nc2ccc(S(=O)(=O)Nc3ncccn3)cc2)c2ccccc2c1=O`, the figure is -36.5%; as for `COc1ccc(Cl)cc1NC(=O)NC(C)C(C)(C)C` (stereo not drawn), -0.1%.
In the case of `Cc1ccc(/C=N/NC(=O)C2=NNC(c3ccccc3)(c3ccccc3)C2)c(O)c1`, the inhibition is 73% (active).
The result for `CC(=O)N1CC(C)c2scc(C)[n+]2-c2ccccc21` (stereo not drawn) reads -17.2%.
The result for `C=CCc1ccc(OCC(O)CN2CCN(Cc3ccccc3)CC2)c(OC)c1` (stereo not drawn) reads -8.6%; that for `C/C(=N\NC(=O)Cc1ccc(Cl)cc1)c1ccccn1`, 58.9% (active).
The result for `CCCCC(C(=O)OCC(=O)c1ccc(OC)cc1)N1C(=O)c2ccccc2C1=O` (stereo not drawn) reads 7.1%; that for `CC(Oc1ccccc1)C(=O)NN1Cc2ccccc2C1=N` (stereo not drawn), -15%.
For `CCn1c2ccccc2c2cc(CC(N)=O)ccc21`, the inhibition is 15%.
The result for `COC(=O)c1cc2c(ccn2C)n1C` reads -10.6%; that for `COc1ccc(NC(=O)c2nc(-n3nc(C)cc3C)ccc2Cl)cc1Cl`, 21.2%; that for `CCN(CC)CCCSc1nc2ccccc2s1`, -15.1%.
Turning to `O=C(O)COc1ccc(-c2nccc(-c3cccs3)n2)cc1`, the inhibition is 69% (active).
Regarding `O=c1c([N+](=O)[O-])cccn1Cc1ccc(F)cc1Cl`, the inhibition was -2.2%.
As for `OCCC1CN(Cc2ccc3nsnc3c2)CCN1C1CCCCC1` (stereo not drawn), the figure is 0.3%; as for `CCOc1cc(N2CCOCC2)c(OCC)cc1NC(=O)C1=NN(c2cccc(C)c2)C(=O)CC1`, -5.2%; as for `C=CCOC(=O)C1=C(C)NC(SCC(=O)OCC)=C(C#N)C1c1ccc(C)cc1` (stereo not drawn), -6.5%.
As for `CC(=O)Nc1nc(N(C)C)nc(N(C)C)n1`, the figure is 4.4%; as for `COc1ccc(CC(=O)NC(C)CCc2ccccc2)cc1` (stereo not drawn), 18.8%; as for `CCOC(=O)N1CCN(C(=O)COc2ccc(Cl)cc2C)CC1`, 49.2% (active).
As for `CC1=NCCN1S(=O)(=O)c1cccc([N+](=O)[O-])c1`, the figure is 11.4%; as for `COc1ccccc1C1C2=C(COC2=O)Nc2cc3c(cc21)OCO3` (stereo not drawn), 94.5% (active); as for `COc1ccc2nc(Nc3nc4ccc(NC(C)=O)cc4s3)sc2c1`, -20.2%.
In the case of `COc1ccccc1/C=N\Nc1cc(C)nc(-n2nc(C)cc2C)n1`, the inhibition was 3.2%.
Consider `Cc1cc(C2=NNC(=Nc3ccc(S(=O)(=O)N4CCOCC4)cc3)SC2)c(C)n1CC1CCCO1` (stereo not drawn), for which the inhibition was -30.6%.
The result for `O=S(=O)(NCCc1ccncc1)c1ccccc1` reads 16.4%.
